Assay results reported in PubChem BioAssay (Tox21).
Inconclusive results are not listed. Where a call stands in place of a potency, no number is given. Activity calls are given as the source filed them. Unless noted, the call rests on the fitted dose curve; in most records, active means well fitted curve in the direction sought with a large enough effect in the repeat runs; inconclusive means weak or mixed curves; inactive means no such curve, though single readings can be large; an effect the other way counts as inactive or inconclusive.

Tests used:
[1] = Human pregnane X receptor (PXR) small molecule agonists, qHTS cell viability counter screen (AID 1346977); further: nearly all actives have a fitted effect of over 50% in size
In short: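 PXR-Luc HepG2 cells in medium with 5% charcoal-stripped FBS were pre-incubated 5hr, then exposed to compounds for 24hr at 37C. Viability was read in the same wells by CellTiter-Fluor fluorescence, reagent added after 23hr with a 1hr incubation.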

[2] = Caspase-3/7 induction in HepG2 cells by small molecules, qHTS assay (AID 1346978); further: nearly all actives have a fitted effect of over 15% in size
In short: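 Caspase-3/7 induction was measured by Caspase-Glo 3/7 luminescence (30 min, room temperature) after a 17 hr compound exposure of wild-type HepG2 cells seeded at 2,000 per well and pre-incubated 5 hr.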

[3] = Caspase-3/7 induction in CHO-K1 cells by small molecules, qHTS cell viability counter screen (AID 1346979); further: nearly all actives have a fitted effect of over 35% in size
In short: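 Wild-type CHO-K1 cells were seeded at 1,500 per well, rested 5hr at 37 C, then exposed to compounds in DMSO. After 16hr, CellTiter-Fluor reagent was added and fluorescence read 1hr later as the viability measure.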

[4] = Caspase-3/7 induction in HepG2 cells by small molecules, qHTS cell viability counter screen (AID 1346981); further: series mostly up to about 92 µM; nearly all actives have a fitted effect of over 30% in size
In short: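 Viability determined by CellTiter-Fluor fluorescence in HepG2 wells also used for the luminescent Caspase-Glo 3/7 read. Compounds were present for 16 hr at 37 C, 5% CO2 before reagent addition.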

[5] = biological target: Acetylcholinesterase (Homo sapiens) (UniProt P22303); assay: Acetylcholinesterase (AChE) small molecule antagonists: colormetric cell-based qHTS assay (AID 1347395; calls by dose curve; further: nearly all actives have a fitted effect of over 30% in size; further: potency means the concentration at half of the fitted maximal effect)
Acetylcholinesterase (Homo sapiens), sequence (P22303 whole entry, looked up): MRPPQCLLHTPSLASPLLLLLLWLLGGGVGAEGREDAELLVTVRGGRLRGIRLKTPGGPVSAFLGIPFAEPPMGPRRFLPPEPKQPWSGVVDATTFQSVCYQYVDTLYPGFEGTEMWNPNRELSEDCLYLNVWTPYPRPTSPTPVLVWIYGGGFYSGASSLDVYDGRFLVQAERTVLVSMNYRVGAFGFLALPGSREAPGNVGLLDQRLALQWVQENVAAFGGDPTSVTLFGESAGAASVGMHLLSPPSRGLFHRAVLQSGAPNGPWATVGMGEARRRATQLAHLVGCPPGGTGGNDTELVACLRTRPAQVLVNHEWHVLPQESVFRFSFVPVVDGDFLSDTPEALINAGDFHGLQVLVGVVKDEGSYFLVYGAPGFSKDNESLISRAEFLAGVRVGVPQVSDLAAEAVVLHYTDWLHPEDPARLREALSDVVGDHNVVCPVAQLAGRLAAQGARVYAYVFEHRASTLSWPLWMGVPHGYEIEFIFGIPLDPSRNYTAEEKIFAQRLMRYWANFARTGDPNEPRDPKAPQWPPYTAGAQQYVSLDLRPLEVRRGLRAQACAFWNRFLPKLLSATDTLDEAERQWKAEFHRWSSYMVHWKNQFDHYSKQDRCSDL
In short: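 SH-SY5Y cells, plated overnight at 37 C, were exposed to compounds for 30 min at 37 C and 5% CO2. Acetylthiocholine plus DTNB was then added, and thiocholine from endogenous AChE was quantified colorimetrically after 90 min at 37 C.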

[6] = biological target: Acetylcholinesterase (Homo sapiens) (UniProt P22303); assay: Acetylcholinesterase (AChE) small molecule antagonists: fluorescence cell-based qHTS assay (AID 1347398; calls by dose curve; further: nearly all actives have a fitted effect of over 50% in size; further: potency means the concentration at half of the fitted maximal effect); details: Potency: AChE activity
In short: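 Read-out is Thiolite Green fluorescence at Ex/Em = 490/520 nm, formed by reaction with thiocholine released when cellular AChE in SH-SY5Y cells hydrolyzes acetylthiocholine. Compounds were preincubated 30 min at 37 C before substrate.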

[7] = biological target: Acetylcholinesterase (Homo sapiens) (UniProt P22303); assay: Acetylcholinesterase (AChE) small molecule antagonists: enzyme-based qHTS assay with human liver microsomes (AID 1347399; calls by dose curve; further: nearly all actives have a fitted effect of over 60% in size; further: potency means the concentration at half of the fitted maximal effect); details: Potency: qHTS inhibition
In short: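 Recombinant human AChE (50 mU/mL in the enzyme mix) and human liver microsomes (0.25 mg/mL final) were preincubated with compound and NADPH (0.25 mg/mL final) for 30 min at 37 C. Acetylthiocholine/DTNB was then added; thiocholine was read colorimetrically after 10 min at room temperature.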

[8] = biological target: Cytochrome P450 2D6 (Homo sapiens) (UniProt P10635); assay: Cytochrome P450 Family 2 Subfamily D Member 6 (CYP2D6) small molecule antagonists: luciferase reporter qHTS assay (AID 1671196); further: series mostly up to about 120 µM; nearly all actives have a fitted effect of over 50% in size
Cytochrome P450 2D6 (Homo sapiens), sequence (P10635 whole entry, looked up): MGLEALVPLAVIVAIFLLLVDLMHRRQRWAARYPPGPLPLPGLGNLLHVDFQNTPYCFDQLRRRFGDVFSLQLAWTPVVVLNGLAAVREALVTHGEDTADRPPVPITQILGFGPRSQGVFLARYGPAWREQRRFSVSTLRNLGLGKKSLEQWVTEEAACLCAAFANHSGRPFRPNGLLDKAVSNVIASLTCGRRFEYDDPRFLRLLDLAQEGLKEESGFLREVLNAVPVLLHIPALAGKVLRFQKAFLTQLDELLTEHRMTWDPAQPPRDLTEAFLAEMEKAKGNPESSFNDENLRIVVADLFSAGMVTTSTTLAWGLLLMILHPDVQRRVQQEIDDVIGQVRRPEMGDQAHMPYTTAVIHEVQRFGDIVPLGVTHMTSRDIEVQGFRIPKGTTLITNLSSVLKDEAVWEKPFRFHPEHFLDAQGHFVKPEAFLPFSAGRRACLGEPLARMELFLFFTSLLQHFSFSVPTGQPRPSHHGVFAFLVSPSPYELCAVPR
In short: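 Each well received CYP2D6 with its proluciferin substrate and chemical, sat 10 min, then got NADPH regeneration solution for 1 h at room temperature. Luminescence in RLU served as the activity measure.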

[9] = biological target: Cytochrome P450 2C19 (Homo sapiens) (UniProt P33261); assay: Cytochrome P450 Family 2 Subfamily C Member 19 (CYP2C19) small molecule antagonists: luciferase reporter qHTS assay (AID 1671197); further: nearly all actives have a fitted effect of over 65% in size; further: potency means the concentration at half of the fitted maximal effect
Cytochrome P450 2C19 (Homo sapiens), sequence (P33261 whole entry, looked up): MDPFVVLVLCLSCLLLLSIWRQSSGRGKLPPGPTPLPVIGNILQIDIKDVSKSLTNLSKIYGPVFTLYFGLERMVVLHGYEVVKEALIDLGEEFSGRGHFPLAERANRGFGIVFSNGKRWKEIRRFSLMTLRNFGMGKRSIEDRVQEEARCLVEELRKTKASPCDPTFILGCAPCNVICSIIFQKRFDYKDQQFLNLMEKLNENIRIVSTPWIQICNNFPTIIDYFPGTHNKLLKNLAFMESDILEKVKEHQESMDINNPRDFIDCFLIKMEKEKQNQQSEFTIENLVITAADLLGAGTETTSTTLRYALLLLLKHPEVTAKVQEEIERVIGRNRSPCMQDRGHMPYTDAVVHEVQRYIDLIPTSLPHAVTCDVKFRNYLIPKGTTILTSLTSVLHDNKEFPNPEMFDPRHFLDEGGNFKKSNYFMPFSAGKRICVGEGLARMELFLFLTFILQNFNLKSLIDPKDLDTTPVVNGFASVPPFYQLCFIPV
In short: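 Compounds were tested on CYP2C19 activity via proluciferin conversion to luciferin. The 37C, 1 h reaction followed NADPH addition; detection reagent stopped it.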

[10] = biological target: Cytochrome P450 2C9 (Homo sapiens) (UniProt P11712); assay: Cytochrome P450 Family 2 Subfamily C Member 9 (CYP2C9) small molecule antagonists: luciferase reporter qHTS assay (AID 1671198); further: nearly all actives have a fitted effect of over 50% in size; further: potency means the concentration at half of the fitted maximal effect
Cytochrome P450 2C9 (Homo sapiens), sequence (P11712 whole entry, looked up): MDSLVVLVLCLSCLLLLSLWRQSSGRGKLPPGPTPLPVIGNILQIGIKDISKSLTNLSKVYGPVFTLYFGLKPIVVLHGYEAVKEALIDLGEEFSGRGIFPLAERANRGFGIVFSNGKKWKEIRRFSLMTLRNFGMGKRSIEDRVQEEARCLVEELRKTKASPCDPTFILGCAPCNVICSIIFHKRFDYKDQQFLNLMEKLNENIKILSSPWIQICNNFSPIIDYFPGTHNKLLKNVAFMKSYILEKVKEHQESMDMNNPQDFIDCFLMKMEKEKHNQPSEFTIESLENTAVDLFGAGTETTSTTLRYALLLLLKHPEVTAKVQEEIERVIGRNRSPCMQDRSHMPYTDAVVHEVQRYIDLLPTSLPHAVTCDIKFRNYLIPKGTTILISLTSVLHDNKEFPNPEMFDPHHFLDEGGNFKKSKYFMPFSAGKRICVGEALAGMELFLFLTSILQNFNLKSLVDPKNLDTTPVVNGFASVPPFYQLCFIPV
In short: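 Enzyme-substrate mix preincubated with compound 10 min at room temperature; reaction started with NADPH regeneration solution, 1 h 37C. Luminescent luciferin product read after 20 min detection reagent.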

[11] = biological target: Cytochrome P450 1A2 (Homo sapiens) (UniProt P05177); assay: Cytochrome P450 Family 1 Subfamily A Member 2 (CYP1A2) small molecule antagonists: luciferase reporter qHTS assay (AID 1671199); further: nearly all actives have a fitted effect of over 50% in size; further: potency means the concentration at half of the fitted maximal effect
Cytochrome P450 1A2 (Homo sapiens), sequence (P05177 whole entry, looked up): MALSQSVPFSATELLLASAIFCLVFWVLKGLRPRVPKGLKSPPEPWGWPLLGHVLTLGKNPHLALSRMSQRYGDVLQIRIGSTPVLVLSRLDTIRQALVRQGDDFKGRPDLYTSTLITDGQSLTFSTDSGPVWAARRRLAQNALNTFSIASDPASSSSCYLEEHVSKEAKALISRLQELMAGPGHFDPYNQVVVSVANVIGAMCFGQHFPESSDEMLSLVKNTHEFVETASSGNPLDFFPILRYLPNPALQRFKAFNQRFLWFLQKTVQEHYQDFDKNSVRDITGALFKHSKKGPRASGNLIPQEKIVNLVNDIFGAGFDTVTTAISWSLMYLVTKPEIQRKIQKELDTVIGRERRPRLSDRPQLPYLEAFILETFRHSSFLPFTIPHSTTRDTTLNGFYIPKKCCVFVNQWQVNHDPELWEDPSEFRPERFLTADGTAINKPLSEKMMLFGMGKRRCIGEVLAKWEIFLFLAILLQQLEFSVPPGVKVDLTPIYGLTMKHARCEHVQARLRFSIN
In short: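 Enzymatic CYP1A2 assay, human, luminescent: 10 min compound–enzyme–substrate preincubation, 1 h NADPH-dependent turnover, 20 min detection step, room temperature throughout. Reduced light indicates lower CYP1A2 activity.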

[12] = biological target: Cytochrome P450 3A4 (Homo sapiens) (UniProt P08684); assay: Cytochrome P450 Family 3 Subfamily A Member 4 (CYP3A4) small molecule antagonists: luciferase reporter qHTS assay (AID 1671201); further: nearly all actives have a fitted effect of over 50% in size; further: potency means the concentration at half of the fitted maximal effect
Cytochrome P450 3A4 (Homo sapiens), sequence (P08684 whole entry, looked up): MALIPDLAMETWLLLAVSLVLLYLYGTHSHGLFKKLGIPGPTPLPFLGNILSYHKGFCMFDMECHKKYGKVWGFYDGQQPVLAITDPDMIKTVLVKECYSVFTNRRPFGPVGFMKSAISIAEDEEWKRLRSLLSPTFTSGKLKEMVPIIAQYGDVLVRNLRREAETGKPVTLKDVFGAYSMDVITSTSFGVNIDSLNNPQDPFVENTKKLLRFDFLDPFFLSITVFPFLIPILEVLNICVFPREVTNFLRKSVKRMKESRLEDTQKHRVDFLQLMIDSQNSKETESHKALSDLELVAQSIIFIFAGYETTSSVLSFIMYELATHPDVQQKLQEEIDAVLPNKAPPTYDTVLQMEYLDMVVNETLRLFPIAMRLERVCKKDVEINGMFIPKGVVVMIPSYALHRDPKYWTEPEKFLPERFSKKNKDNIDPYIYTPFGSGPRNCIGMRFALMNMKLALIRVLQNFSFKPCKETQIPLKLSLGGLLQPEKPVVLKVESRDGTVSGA
In short: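 P450-Glo CYP3A4 system with proluciferin substrate; compounds preincubated 10 min RT with enzyme-substrate mix, then NADPH regeneration added for 1 h RT. Detection reagent 20 min, luminescence read as relative luminescence units.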

[13] = biological target: Nuclear receptor subfamily 1 group I member 2 (Homo sapiens) (UniProt O75469); assay: Human pregnane X receptor (PXR) small molecule agonists, qHTS assay (AID 1346982); further: nearly all actives have a fitted effect of over 35% in size; further: potency means the concentration at half of the fitted maximal effect
Nuclear receptor subfamily 1 group I member 2 (Homo sapiens), sequence (O75469 whole entry, looked up): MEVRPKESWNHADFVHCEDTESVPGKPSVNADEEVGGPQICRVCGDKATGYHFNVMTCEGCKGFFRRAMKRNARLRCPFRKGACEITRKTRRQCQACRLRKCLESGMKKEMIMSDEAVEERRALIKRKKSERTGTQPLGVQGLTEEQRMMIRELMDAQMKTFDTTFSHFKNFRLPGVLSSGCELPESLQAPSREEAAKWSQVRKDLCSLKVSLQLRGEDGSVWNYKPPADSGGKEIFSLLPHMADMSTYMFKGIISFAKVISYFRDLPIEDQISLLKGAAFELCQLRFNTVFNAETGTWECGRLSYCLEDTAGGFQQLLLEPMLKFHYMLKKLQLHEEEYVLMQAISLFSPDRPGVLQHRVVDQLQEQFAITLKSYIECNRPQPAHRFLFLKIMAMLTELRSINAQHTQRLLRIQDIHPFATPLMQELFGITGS
In short: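 Compound-induced hPXR transactivation of a CYP3A4 luciferase reporter was scored in HepG2 PXR-Luc cells over 24 hr at 37 C, 5% CO2, by luminescence.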

[14] = biological target: Acetylcholinesterase (Homo sapiens) (UniProt P22303); assay: Acetylcholinesterase (AChE) small molecule antagonists: enzyme-based qHTS assay (AID 1347397; calls by dose curve; further: nearly all actives have a fitted effect of over 55% in size; further: potency means the concentration at half of the fitted maximal effect); details: Potency: AChE enzyme activity inhibition
In short: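 rhAChE 50 mU/mL (dispensed) + cpd or DMSO, 30 min RT; add DTNB/acetylthiocholine cocktail, 10 min RT; colorimetric thiocholine readout. qHTS, 1536-well format.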

[15] = biological target: Voltage-gated inwardly rectifying potassium channel KCNH2 (Homo sapiens) (UniProt Q12809); assay: Human Ether-a-go-go-Related Gene (hERG) channel small molecule antagonists: fluorescence cell-based qHTS assay (AID 1671200)
Voltage-gated inwardly rectifying potassium channel KCNH2 (Homo sapiens), sequence (Q12809 whole entry, looked up): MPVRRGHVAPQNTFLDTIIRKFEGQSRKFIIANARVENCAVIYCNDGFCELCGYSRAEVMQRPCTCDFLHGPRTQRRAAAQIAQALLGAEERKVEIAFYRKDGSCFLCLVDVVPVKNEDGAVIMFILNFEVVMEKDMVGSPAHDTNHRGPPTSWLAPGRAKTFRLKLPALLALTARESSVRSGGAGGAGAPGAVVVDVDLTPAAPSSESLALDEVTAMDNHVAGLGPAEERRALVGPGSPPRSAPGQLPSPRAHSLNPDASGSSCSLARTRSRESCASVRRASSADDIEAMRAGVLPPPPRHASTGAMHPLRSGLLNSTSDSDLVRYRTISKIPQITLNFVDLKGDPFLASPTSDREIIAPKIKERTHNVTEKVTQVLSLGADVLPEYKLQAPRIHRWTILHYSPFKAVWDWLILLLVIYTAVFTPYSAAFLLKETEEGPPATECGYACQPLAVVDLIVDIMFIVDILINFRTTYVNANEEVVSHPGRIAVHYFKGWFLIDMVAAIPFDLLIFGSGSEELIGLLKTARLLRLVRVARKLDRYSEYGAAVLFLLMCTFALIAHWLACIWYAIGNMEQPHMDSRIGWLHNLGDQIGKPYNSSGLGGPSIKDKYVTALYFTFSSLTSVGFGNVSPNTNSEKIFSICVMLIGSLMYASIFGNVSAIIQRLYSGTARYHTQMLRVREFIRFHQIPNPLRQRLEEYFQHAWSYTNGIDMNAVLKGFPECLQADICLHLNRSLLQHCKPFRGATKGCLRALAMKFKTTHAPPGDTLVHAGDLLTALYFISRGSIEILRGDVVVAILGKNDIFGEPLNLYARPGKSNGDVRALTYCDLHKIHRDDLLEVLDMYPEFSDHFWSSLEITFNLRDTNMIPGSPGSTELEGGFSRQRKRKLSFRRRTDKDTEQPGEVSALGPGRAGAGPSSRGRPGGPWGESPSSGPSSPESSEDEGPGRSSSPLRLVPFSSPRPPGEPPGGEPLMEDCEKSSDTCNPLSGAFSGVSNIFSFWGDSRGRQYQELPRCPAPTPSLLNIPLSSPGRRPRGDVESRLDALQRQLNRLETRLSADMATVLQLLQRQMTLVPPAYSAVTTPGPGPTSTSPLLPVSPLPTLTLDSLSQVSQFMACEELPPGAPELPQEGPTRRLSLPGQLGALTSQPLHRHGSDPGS
In short: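 U2OS cells expressing the channel were plated at 1000 cells/well, incubated overnight at 37 C, then loaded with FluxOR II thallium-sensitive dye for 1 h at room temperature in the dark, with a further 10 min at room temperature before stimulation.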

[16] = Caspase-3/7 induction in CHO-K1 cells by small molecules, qHTS assay (AID 1346980); further: nearly all actives have a fitted effect of over 15% in size
In short: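 Luminescent Caspase-Glo 3/7 read (30min, room temperature) quantified apoptosis induction. Cells were wild-type CHO-K1, treated with compound for 17hr at 37 C and 5% CO2.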

[17] = biological target: Nuclear receptor subfamily 1 group I member 2 (Homo sapiens) (UniProt O75469); assay: CYP3A4 induction through human pregnane X receptor (PXR) by small molecules, qHTS assay (AID 1346984); further: nearly all actives have a fitted effect of over 40% in size
In short: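 Readings come from a luciferase reporter: DPX-2 cells, which are HepG2 cotransfected with PXR and a CYP3A4-promoter construct, were exposed to test compounds for 24 h at 37C before One-Glo detection.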

[18] = biological target: Nuclear receptor subfamily 1 group I member 2 (Homo sapiens) (UniProt O75469); assay: Human pregnane X receptor (PXR) activation by small molecules, qHTS assay (AID 1346985); further: nearly all actives have a fitted effect of over 40% in size
In short: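 DPX-2 cells (HepG2 co-transfected with a PXR response element and a CYP3A4-promoter luciferase construct) were seeded at 2,000 per well, rested 5 hr at 37C, then exposed to DMSO-dissolved compounds for 24 hr. Activation was read as luciferase luminescence.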

Row | SMILES | Potency [1] | Potency [2] | Potency [3] | Potency [4] | Potency [5] | Potency [6] | Potency [7] | Potency [8] | Potency [9] | Potency [10] | Potency [11] | Potency [12] | Potency [13] | Potency [14] | Potency [15] | Potency [16] | Potency [17] | Potency [18]
1 | CCOC(=O)C(c1c(O)c2ccccc2oc1=O)c1c(O)c2ccccc2oc1=O | inactive | inactive | inactive | inactive | inactive | inactive | inactive | inactive | inactive | 2.75 µM (active) | 27.5 µM (active) | inactive | – | – | – | – | – | –
2 | COP(=S)(OC)Oc1c(Cl)cc(C)cc1Cl | inactive | inactive | inactive | inactive | inactive | inactive | inactive | inactive | 7.1 µM (active) | 8.94 µM (active) | – | – | 24.3 µM (active) | inactive | inactive | – | – | –
3 | [O]=[Cd] | inactive | inactive | – | inactive | inactive | inactive | inactive | inactive | inactive | inactive | inactive | inactive | inactive | inactive | inactive | inactive | inactive | inactive
4 | O=C1OC(c2ccc(O)c(S(=O)(=O)O)c2)(c2ccc(O)c(S(=O)(=O)O)c2)c2c(Br)c(Br)c(Br)c(Br)c21 | inactive | inactive | inactive | inactive | inactive | inactive | inactive | inactive | inactive | – | inactive | inactive | inactive | inactive | – | – | inactive | inactive
5 | Cc1coc2c1CCC(C)C2 (stereo unspecified) | inactive | inactive | inactive | inactive | inactive | inactive | inactive | – | 73.4 µM (active) | – | – | 29.2 µM (active) | 17.8 µM (active) | inactive | inactive | – | – | –
6 | CCCCOC(=O)c1ccccc1C(=O)O | inactive | inactive | – | inactive | inactive | inactive | – | inactive | – | – | inactive | inactive | inactive | inactive | inactive | inactive | – | –
7 | CCOC(=O)NC(=S)Nc1ccccc1NC(=S)NC(=O)OCC | inactive | inactive | – | inactive | inactive | inactive | inactive | – | 5.03 µM (active) | – | 31.7 µM (active) | 25.2 µM (active) | 27.3 µM (active) | inactive | inactive | inactive | – | –
8 | CCOP(=S)(OCC)Oc1ncn(-c2ccccc2)n1 | inactive | inactive | – | inactive | 31.7 µM (active) | 35.6 µM (active) | 3.17 µM (active) | inactive | 1 µM (active) | 0.502 µM (active) | 1.78 µM (active) | 2.52 µM (active) | 27.3 µM (active) | 71 µM (active) | inactive | inactive | – | –
9 | C[C@]12CC[C@H]3[C@@H](CCC4=CC(=O)CC[C@@]43C)[C@@H]1CC[C@@H]2C(=O)O | inactive | inactive | – | inactive | inactive | inactive | inactive | – | inactive | – | inactive | inactive | inactive | inactive | – | inactive | – | –
10 | CCC(=O)c1ccccc1 | inactive | inactive | – | inactive | inactive | – | inactive | inactive | inactive | inactive | – | inactive | inactive | inactive | inactive | inactive | – | –
11 | COc1ncc(F)c2nc(S(=O)(=O)Nc3c(F)cccc3F)nn12 | inactive | inactive | – | inactive | inactive | inactive | inactive | inactive | inactive | 22.6 µM (active) | inactive | inactive | inactive | inactive | inactive | inactive | – | –
12 | O=C(O)C(Br)CBr (stereo unspecified) | inactive | inactive | – | inactive | inactive | inactive | inactive | – | inactive | – | 64.4 µM (active) | inactive | 62.2 µM (active) | – | inactive | inactive | – | –
